In all, about 220,000 compounds went through this assay and about 910 (0.41%) were called active.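 The calls were made as follows: active = primary inhibition above the hit cutoff, then over 50% inhibition at one or more dose response concentrations (cut at about 23% in these data, passing the limit was not always enough); inconclusive = conflicting primary data, or primary hits not chosen for dose response; inactive = low primary inhibition, or under 50% at every dose.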 Many of the other results were omitted from the sample, so actives are more common in it than they were. Entries with a potency or affinity are not part of this list.
These compounds were tested against Aminopeptidase N (Plasmodium falciparum (isolate 3D7)) (UniProt O96935) (assay: malaria alanyl aminopeptidase activity blockers – biochemical, fluorogenic H-Leu-NHMec substrate, 1536-well (AID 1445;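 also: plate controls were DMSO full reaction for no effect and no enzyme background for full effect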)). Settings: recombinant M1AAP, H-Leu-NHMec fluorogenic kinetic assay; at 30 µM, active compounds read high unless noted.
Chain of Aminopeptidase N (Plasmodium falciparum (isolate 3D7)) (O96935 whole entry, looked up): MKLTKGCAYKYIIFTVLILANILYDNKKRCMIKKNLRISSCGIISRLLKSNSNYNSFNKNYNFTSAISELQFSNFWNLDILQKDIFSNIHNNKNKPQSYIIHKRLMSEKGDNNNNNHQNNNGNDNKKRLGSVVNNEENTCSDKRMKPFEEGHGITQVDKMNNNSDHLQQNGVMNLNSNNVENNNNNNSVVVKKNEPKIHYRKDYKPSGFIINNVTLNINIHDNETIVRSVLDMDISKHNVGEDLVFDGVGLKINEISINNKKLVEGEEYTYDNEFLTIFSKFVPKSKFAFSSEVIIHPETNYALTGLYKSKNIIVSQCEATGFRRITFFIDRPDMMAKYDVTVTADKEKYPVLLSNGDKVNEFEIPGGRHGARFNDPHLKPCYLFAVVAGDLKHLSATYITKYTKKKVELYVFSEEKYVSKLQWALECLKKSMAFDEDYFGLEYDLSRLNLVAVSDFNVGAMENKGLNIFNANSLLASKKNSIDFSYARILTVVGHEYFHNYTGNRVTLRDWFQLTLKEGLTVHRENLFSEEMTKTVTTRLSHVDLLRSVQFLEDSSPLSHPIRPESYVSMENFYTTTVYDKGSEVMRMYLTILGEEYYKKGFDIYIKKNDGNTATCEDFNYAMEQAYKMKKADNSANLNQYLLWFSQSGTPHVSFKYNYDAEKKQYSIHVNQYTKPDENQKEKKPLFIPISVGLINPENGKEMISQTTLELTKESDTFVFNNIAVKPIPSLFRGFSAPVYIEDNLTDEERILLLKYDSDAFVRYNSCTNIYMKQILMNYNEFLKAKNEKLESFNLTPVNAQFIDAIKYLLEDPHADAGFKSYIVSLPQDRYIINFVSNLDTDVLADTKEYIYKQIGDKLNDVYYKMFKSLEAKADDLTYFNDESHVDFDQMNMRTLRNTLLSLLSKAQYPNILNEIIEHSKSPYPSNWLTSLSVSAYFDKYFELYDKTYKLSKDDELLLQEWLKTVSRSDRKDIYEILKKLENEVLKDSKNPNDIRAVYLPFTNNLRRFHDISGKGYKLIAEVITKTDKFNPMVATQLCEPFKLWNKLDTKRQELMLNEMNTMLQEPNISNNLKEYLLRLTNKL

inhibition, inactive:
Fc1ccc(NC(=S)NC23CN4CN(CN(C4)C2)C3)cc1 6.25%
CCc1nc(NCCN)c(C#N)c2c1CSC(C)(C)C2 -0.7%
CCOc1ccc2nc(NC(=O)CSc3ccc(Cl)cc3)sc2c1 2.68%
O=C(c1ccco1)N1CCN(Cc2cccnc2)CC1 3.43%
O=C1Nc2ccc(Cl)cc2C12Nc1ccccc1-c1nnc(SCc3ccccc3F)nc1O2 (stereo not drawn) 19.9%
Cc1c(C(c2ccccc2O)c2c(C)n(C)n(-c3ccccc3)c2=O)c(=O)n(-c2ccccc2)n1C -0.33%
NS(=O)(=O)c1cccc(NC(=O)COC(=O)CC2CC3CCC2C3)c1 (stereo not drawn) -2.75%
Cc1ccc(CN2C3CCCC2CC(NC(=O)c2ccc(C)cc2)C3)cc1 (stereo not drawn) -1.65%
CC(C)C1NC2(C(=O)c3ccccc3C2=O)C2C(=O)N(c3ccc(F)cc3)C(=O)C12 (stereo not drawn) 0.46%
O=C1N(Cc2ccccc2)CCCC12CCCN(Cc1ccccc1)C2=O 8.22%
COc1cc(/C=C2/C(=N)N3C(c4ccccc4)=CSC3=NC2=O)ccc1OCC(=O)O 8.04%
CCc1[nH]c(=O)c(C#N)c2c1CSC(C)(C)C2 10.3%
CCCCCc1ccc(CC(=O)O)cc1 3%
CCCCCN(C(=O)NC(=O)Nc1ccccc1C)S(=O)(=O)c1ccccc1 -0.93%
CN(C)Cc1c(O)ccc2c(-c3ccccc3)cc(=O)oc12 7.13%
CCOC(=O)c1ccc(-n2c(C)nc3ccccc3c2=O)cc1 3.03%
CC1(C)CC(=O)C(/C=N/n2cnc3ccccc3c2=O)=C(O)C1 11.3%
CSc1nc(-c2ccccc2)c(C#N)c(=O)[nH]1 2.21%
CN(Cc1c(F)cccc1Cl)c1ccc(S(=O)(=O)N2CCOCC2)cn1 -2.07%
Cc1cc(NS(=O)(=O)c2ccc(NC(=O)C(C(C)C)N3C(=O)c4ccccc4C3=O)cc2)nc(C)n1 (stereo not drawn) 11.3%
O=C(CC(Cc1ccccc1)c1ccco1)NC1CCCCC1 (stereo not drawn) 3.48%
COc1cc(/C=C2/SC(=S)N(CC(=O)Nc3nc4ccccc4s3)C2=O)cc(OC)c1OC 6.28%
CN1C(=O)/C(=N\OC(=O)c2cccc3ccccc23)c2ccccc21 5.56%
O=C(CSc1nnc(NC2CCCCC2)s1)Nc1ccc(N2CCOCC2)cc1 0.83%
CNC(=O)c1cc2c(ccc3ccccc32)o1 3.24%
COc1ccc(OCCSc2nc3ccccc3c(=O)[nH]2)cc1 2.2%
Cc1ccc(CCNC(=O)c2cc(C)nn2-c2ccccc2)cc1 0.72%
CC(=O)NC(Cc1c[nH]c2ccccc12)C(=O)N/N=C/c1ccccc1 (stereo not drawn) 2.78%
COc1ccc(-n2c(SCC(=O)Nc3cc(C)on3)nc3c([nH]c4ccccc43)c2=O)cc1 0.91%
CN(C)S(=O)(=O)c1ccc(C(=O)OCCn2cnc3c2c(=O)n(C)c(=O)n3C)cc1 -2.31%
CCCNC(=O)C1CCN(S(=O)(=O)c2ccc(Br)cc2)CC1 0.41%
COc1ccc(NS(=O)(=O)c2ccc(C)cc2)c([N+](=O)[O-])c1 3.88%
CCOC(CCn1c(SCC(=O)Nc2cc(C)on2)nc2ccccc2c1=O)OCC 4.19%
O=C1c2ccccc2C(=O)N1c1ccc(-c2nc3ccccc3o2)cc1 -1.24%
COCCNC(=O)c1cc2c(=O)n3cccc(C)c3nc2n(Cc2ccncc2)c1=N 30.2%
CCCCNC(=O)CSc1nc2ccsc2c(=O)n1CCCC(=O)NCCc1ccc(S(N)(=O)=O)cc1 4.74%
CSc1cc(-c2ccc(Cl)cc2)[nH]c(=O)c1C#N 0.84%
O=C1C(C2=NC(c3ccccn3)C3C(=O)N(c4ccccc4)C(=O)C23)=C(O)c2ccccc21 (stereo not drawn) 3.12%
COc1ccc(-c2[nH]c(-c3ccc(C)cc3)nc2SCC(=O)NC2CCCC2)cc1 1.57%
CCOc1cc(/C=C2\SC(=Nc3ccc(F)cc3)N(c3ccc(F)cc3)C2=O)ccc1OCC(=O)O 16.8%
Nc1cc(-c2ccccc2)nn1Cc1ccccc1 34.3%
O=C(Nc1cccc2cccnc12)c1ccc2c(c1)OCCO2 3.45%
Cc1ccc(C(=O)CC2(O)C(=O)Nc3ccccc32)s1 (stereo not drawn) -3.92%
COc1cccc(/C=N\NC(=O)Cn2nnc3ccccc32)c1O 1.18%
CCOP(=O)(OCC)/C(C#N)=C/c1cc(OC)ccc1OC 1.01%
CC(C)(O)C(=O)N=Nc1c(O)[nH]c2ccccc12 1.86%
CC(=O)Nc1ccc(/C=N/NC(=O)c2cc3cc(C)ccc3nc2C)cc1 2.63%
C/C(=N\NC(=O)COc1cccc(Cl)c1)c1ccc2c(c1)OCCO2 3.02%
COc1cc(/C=C2\SC(=S)N(Nc3ccccc3)C2=O)cc(OC)c1OC 0.45%
CCC(CC)C(=O)NN(C(=O)c1ccncc1)C1CC(=O)N(c2ccccc2)C1=O (stereo not drawn) 0.84%
O=C(NCc1ccccn1)C(=O)Nc1ccccc1 1.97%
COc1ccccc1NC(=O)CN1CCN(C(=O)c2ccco2)CC1 1.53%
CCCn1c(-c2ccc[nH]c2=O)nc2ccccc21 4.86%
COc1ccc(NC(=O)CSc2nnc(Cc3cccn3C)n2-c2ccc(OC)cc2)cc1 5.21%
O=C(O)C(Cc1ccccc1)N1C(=O)/C(=C/c2cccnc2)SC1=S (stereo not drawn) 5.04%
Nn1c(SCC(=O)Nc2cc(S(=O)(=O)N3CCOCC3)ccc2Cl)nnc1-c1cccnc1 6.37%
Cc1noc(NC(=O)c2cccc(C(F)(F)F)c2)c1Cl 1.44%
Oc1ccc(N=Nc2n[nH]c(-c3ccc(Br)cc3)n2)cc1 14.1%
Cc1ccc(C)c(N(C)C(=O)c2cc3c(=O)[nH]c4ccc(C)cc4c3s2)c1 -2.28%
CCOC(=O)Cc1nnc(NC(=O)CSc2nnc3c4ccccc4n(C(C)C)c3n2)s1 10.5%
CCCCN(CC)S(=O)(=O)c1ccc2c(c1)CCCN2C(C)=O -2.36%
O=C(O)CSc1cc(C(=O)c2ccccc2O)cn2c(=O)c3c(-c4ccccc4)csc3nc12 17.9%
CCn1c(SCC(=O)N/N=C/c2cc(OC)c(O)c(OC)c2)nc2ccccc21 3.33%

From PubChem BioAssay AID1445 (SRMLSC, 2008)
